Measurements taken from article PMC9838217, “Structure of SALL4 zinc finger domain reveals link between AT-rich DNA binding and Okihiro syndrome”.
Where a chain is given by its changes, count along the chain named.

What was measured:
Test in all cases: HT-SELEX; high values mean tight binding
Conditions in all cases: protein: recombinant; vector His6-GST; dsDNA, one strand shown
[1] = molecular target: T1, SALL4 ZFC4 WT (HT-SELEX) (Mus musculus, UniProt Q8BX22 870-940)
T1 sequence: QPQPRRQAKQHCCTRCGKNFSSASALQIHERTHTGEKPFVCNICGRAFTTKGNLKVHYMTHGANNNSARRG
Method in brief: (§1)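 Each canonical k-mer's binding signal is its read fraction expressed as fold change over the initial random library. Reads came from MiSeq sequencing, scanned for 6-mers, after up to 6 triplicate cycles in which purified recombinant mouse SALL4 zinc finger cluster 4 (residues 870–940, 1 µg) bound library DNA (1.5 µg first cycle, 200 ng later) in 100 µl of 10 mM Tris–HCl pH 7.5, 50 mM NaCl, poly(dI-dC), DTT for 10 min at room temperature. Complexes were then Ni2+ bead-captured, washed, PCR-amplified and reselected.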

[2] = molecular target: T2, SALL4 ZFC4 R900W (HT-SELEX) (Mus musculus, UniProt Q8BX22 870-940, R900W)
T2 sequence: T1 sequence with R31W
Method in brief: as §1

[3] = molecular target: T3, SALL4 ZFC4 G921D (HT-SELEX) (Mus musculus, UniProt Q8BX22 870-940, G921D)
T3 sequence: T1 sequence with G52D
Method in brief: as §1

Row | Sequence | binding signal [1] [fold-change vs cycle 0] | binding signal [2] [fold-change vs cycle 0] | binding signal [3] [fold-change vs cycle 0]
1 | CTCTGA | 0.812 ± 0.0446 | 0.948 ± 0.0551 | 0.993 ± 0.0433
2 | ATGGAA | 1.5 ± 0.0823 | 1.48 ± 0.0671 | 1.36 ± 0.0808
3 | AGCCTG | 0.325 ± 0.0218 | 0.402 ± 0.0338 | 0.531 ± 0.0708
4 | CCATGG | 0.445 ± 0.023 | 0.524 ± 0.00825 | 0.622 ± 0.0615
5 | CATGTC | 0.763 ± 0.0529 | 0.908 ± 0.0423 | 0.939 ± 0.0158
6 | AGTCTG | 0.76 ± 0.0287 | 0.869 ± 0.0157 | 0.92 ± 0.0107
7 | GGGATA | 0.88 ± 0.0566 | 0.967 ± 0.0568 | 0.94 ± 0.0469
8 | GTACCA | 0.755 ± 0.0123 | 0.835 ± 0.0283 | 0.893 ± 0.0178
9 | ATACAG | 1.33 ± 0.0931 | 1.41 ± 0.0818 | 1.36 ± 0.0886
10 | CCAAGC | 0.327 ± 0.034 | 0.384 ± 0.0115 | 0.516 ± 0.0505
11 | CATACA | 1.36 ± 0.0385 | 1.37 ± 0.0315 | 1.32 ± 0.0664
12 | CTGTTA | 1.37 ± 0.0494 | 1.47 ± 0.0717 | 1.39 ± 0.112
13 | GAAGTC | 0.797 ± 0.0523 | 0.906 ± 0.0176 | 0.953 ± 0.00992
14 | AAGTGA | 1.34 ± 0.0271 | 1.52 ± 0.0501 | 1.42 ± 0.0562
15 | TGCTAA | 1.16 ± 0.0453 | 1.24 ± 0.0475 | 1.21 ± 0.0656
16 | AACTCG | 0.7 ± 0.0308 | 0.798 ± 0.00905 | 0.871 ± 0.024
17 | CTTTTA | 1.77 ± 0.0546 | 1.86 ± 0.125 | 1.63 ± 0.122
18 | CGGGTA | 0.363 ± 0.0204 | 0.435 ± 0.0153 | 0.521 ± 0.0456
19 | GTTTAA | 1.69 ± 0.0773 | 1.79 ± 0.0911 | 1.63 ± 0.153
20 | GGATCC | 0.489 ± 0.0186 | 0.559 ± 0.0217 | 0.643 ± 0.0527

Row | Sequence | binding signal [1] [fold-change vs cycle 0] | binding signal [2] [fold-change vs cycle 0] | binding signal [3] [fold-change vs cycle 0]
21 | AAAATA | 3.77 ± 0.346 | 2.25 ± 0.159 | 1.96 ± 0.218
22 | CCGTAC | 0.377 ± 0.0221 | 0.458 ± 0.015 | 0.544 ± 0.0408
23 | ACCAGA | 0.795 ± 0.0237 | 0.921 ± 0.0435 | 0.947 ± 0.0126
24 | AAGTGC | 0.551 ± 0.0359 | 0.63 ± 0.00993 | 0.76 ± 0.0221
25 | AGCTTG | 0.638 ± 0.0175 | 0.764 ± 0.0176 | 0.841 ± 0.049
26 | GTATGA | 1.51 ± 0.0577 | 1.49 ± 0.0331 | 1.38 ± 0.0706
27 | CGTACA | 0.639 ± 0.0345 | 0.729 ± 0.0226 | 0.802 ± 0.0376
28 | GACACC | 0.393 ± 0.0241 | 0.461 ± 0.0351 | 0.593 ± 0.067
29 | TAGTAA | 2.21 ± 0.0521 | 2.24 ± 0.0692 | 1.89 ± 0.181
30 | GTTTGA | 1.14 ± 0.0365 | 1.26 ± 0.0348 | 1.23 ± 0.0615
31 | AGAGCA | 0.756 ± 0.0413 | 0.893 ± 0.0729 | 0.98 ± 0.0193
32 | TATCGA | 1.23 ± 0.0345 | 1.2 ± 0.0508 | 1.22 ± 0.03
33 | AATTCC | 1.34 ± 0.0764 | 1.36 ± 0.0844 | 1.31 ± 0.0693
34 | AATGCT | 1.15 ± 0.0126 | 1.19 ± 0.0201 | 1.225 ± 0.011
35 | GCCTGA | 0.303 ± 0.0278 | 0.386 ± 0.0159 | 0.497 ± 0.0446
36 | AAGACC | 0.72 ± 0.0283 | 0.834 ± 0.0193 | 0.911 ± 0.0351
37 | AACTTA | 2.13 ± 0.126 | 2.11 ± 0.126 | 1.89 ± 0.231
38 | GACCTA | 0.743 ± 0.0147 | 0.857 ± 0.0141 | 0.926 ± 0.0368
39 | CCACAG | 0.371 ± 0.0258 | 0.424 ± 0.0221 | 0.535 ± 0.0512
40 | ACTGGA | 0.84 ± 0.022 | 0.993 ± 0.0196 | 1.01 ± 0.0605

Row | Sequence | binding signal [1] [fold-change vs cycle 0] | binding signal [2] [fold-change vs cycle 0] | binding signal [3] [fold-change vs cycle 0]
41 | AATGTG | 1.15 ± 0.0171 | 1.23 ± 0.0476 | 1.25 ± 0.0281
42 | AACCTG | 0.802 ± 0.0637 | 0.917 ± 0.053 | 0.952 ± 0.0288
43 | GTTCCA | 0.74 ± 0.03 | 0.862 ± 0.0102 | 0.915 ± 0.0401
44 | GTGGTA | 0.757 ± 0.0708 | 0.849 ± 0.0366 | 0.874 ± 0.0298
45 | GAGATA | 1.52 ± 0.0868 | 1.54 ± 0.105 | 1.45 ± 0.133
46 | AACGTG | 0.697 ± 0.0529 | 0.827 ± 0.0416 | 0.87 ± 0.0436
47 | AGCAAG | 0.735 ± 0.0328 | 0.837 ± 0.0375 | 0.888 ± 0.035
48 | AAACCA | 1.14 ± 0.0582 | 1.23 ± 0.0362 | 1.24 ± 0.0488
49 | AACCGT | 0.674 ± 0.0289 | 0.776 ± 0.0238 | 0.826 ± 0.0315
50 | ATCCGA | 0.684 ± 0.0383 | 0.781 ± 0.0221 | 0.89 ± 0.0142
51 | GGAGAC | 0.471 ± 0.0075 | 0.574 ± 0.0262 | 0.671 ± 0.0455
52 | GCTTGA | 0.627 ± 0.00807 | 0.737 ± 0.0133 | 0.831 ± 0.0377
53 | CAGAAG | 0.787 ± 0.03 | 0.933 ± 0.0195 | 0.93 ± 0.0319
54 | ACGGTG | 0.355 ± 0.0186 | 0.414 ± 0.0142 | 0.528 ± 0.0554
55 | AAACTT | 1.81 ± 0.119 | 1.89 ± 0.128 | 1.68 ± 0.174
56 | ATCGGG | 0.397 ± 0.0233 | 0.457 ± 0.0142 | 0.568 ± 0.0671
57 | AACATT | 1.95 ± 0.0486 | 1.96 ± 0.0488 | 1.79 ± 0.136
58 | ACTCAG | 0.865 ± 0.0453 | 0.97 ± 0.0144 | 0.994 ± 0.0115
59 | AGGGGG | 0.323 ± 0.0254 | 0.375 ± 0.0258 | 0.443 ± 0.0497
60 | CTTGCA | 0.697 ± 0.0262 | 0.7756 ± 0.00768 | 0.856 ± 0.0345
